Results on 40 compounds are retold here after PubChem BioAssay (NCATS).

Inconclusive results are not listed. A call without a number means that no potency is given here. The source made the active and inactive calls. Calls follow the shape of the dose curve; as a rule, active = well fitted cell-killing curve with a large enough effect; inconclusive = small, poorly fitted or top-dose-only effect, or effect the other way; inactive = no such curve, though single readings can be large or run the other way.
Potency is read from the fitted curve at half-maximal effect.

The nature of the assay: Quantitative highthroughput screen to assess conditional lethalithy of SEM cells grown in RPMI1640 with dialyzed fetal bovine serum (RPMI+ds) (AID 1963884). Also: nearly all actives have a fitted effect of over 35% in size. Particulars: SEM B-ALL cells, RPMI+dialyzed FBS, CellTiter-Glo viability, 48 h; series mostly up to 45.8 µM. The text has this:
Assay Provider: Jason Cantor Ph.D.
Department of Biochemistry
University of Wisconsin-Madison, Madison, WI, USA
Chemical screening studies have identified drug sensitivities across hundreds of cancer cell lines but most putative therapeutics fail to translate. Discovery and development of drug candidates in models that more accurately reflect nutrient levels in human blood is a major challenge. Here we performed high-throughput screens in conventional versus Human Plasma-Like Medium (HPLM) to identify compounds that were "missed" when screening using the artificial culture condition. Sets of conditional anticancer compounds spanned phases of clinical development and included non-oncology drugs were assessed. […] We also traced conditional phenotypes for several chemotherapeutics to availability of HPLM-specific metabolites and confirmed others for compounds whose reported targets are encoded by nonessential genes. Our findings establish generalizable strategies for exploiting conditional lethality in HPLM to reveal therapeutic candidates and mechanisms of action in cancer cells.
Described herein are the results of each viability screens against three cell lines: NOMO1 (an acute myeloid leukemia cell line); P12-Ichikawa (a T-cell acute lymphoblastic leukemia); and SEM (a B-cell ALL). Each assay was screened using 3 different cell culture media: homemade human plasma-Like medium with 10% dialyzed fetal bovine serum (HPLM+ds); RPMI1640 with 10% untreated FBS and 5mM glucose (RPMI+s); and RPMI1640 with 10% dialyzed fetal bovine serum and 5 mM glucose (RPMI+ds).
PROTOCOL TABLE (as described by Inglese J, Shamu CE and Guy RK. 2007)
SEQUENCE No. (e.g., 1, 2, 3, etc.); […] (e.g., Cells, Incubation, Reagent, etc.); VALUE and DESCRIPTION.
1; Cells; 5 uL; white, solid bottom 1536-well Greiner assay plate.
2; Compounds; 23 nL; Kalypsis pin tool (Wako USA) equipped with a 1536-well pin head to transfer to the assay plates.
3; Incubation; 48 hours; 37C incubation.
4; Reagent; 3 uL; CellTiter Glo (Promega).
5; Incubation; 5 min, room temperature
6; Detection; Luminescence, Viewlux PerkinElmer.
NOTES (numbers refer to Sequence numbers above)
1. Briefly, 5 ul of cell reagent was dispensed using a Multidrop Combi Dispenser. The NOMO1 and SEM cells were plated at 500 cells/well and the P12-Ichikawa line at 1000 cells/well.
2. After seeding the cells, 23 nL of MIPE 4.1 library compounds (in DMSO) were added to each plate using a Kalypsys 1536 Pintool dispenser. Bortezomib at final concentration of […] and DMSO were added to each plate as positive and negative controls respectively. For each screen, MIPE 4.1 compounds were added over an eleven-point concentration range […] in 3-fold dilutions.
3. Each plate was covered with a stainless steel gasketed lid to prevent evaporation and incubated for 48 hour at 37C, 95% relative humidity, and 5% CO2.
4-5. Three microliter CellTilter-GloTM luminescent substrate mix (Promega) reagent was added to the assay plate and incubated at room temperature for 5 min.
6. The luminescence signal was measured using a ViewLux (PerkinElmer) multiplate reader with a 2 second exposure time per plate. Data for each compound were normalized as percent viability such that measurements for DMSO and the empty well controls in each plate were defined as 100% and 0%, respectively.
(In general: Cellular ATP, detected with luciferase, serves as a proxy for viable cell number.)
For `Oc1ccc2c3c1O[C@H]1c4[nH]c5c(c4C[C@@]4(O)[C@@H](C2)N(CC2CC2)CC[C@]314)C[C@@]1(O)[C@H]2Cc3ccc(O)c4c3[C@@]1(CCN2CC1CC1)[C@H]5O4`, the Potency result was “inactive”. The value for `CC(N[C@H]1C[C@H]1c1ccccc1)c1ccc2c(c1)OCCO2` (stereo not given in full) was “inactive”; that for `O=C(Oc1ccc([N+](=O)[O-])cc1)N1CCN(Cc2cccc(Oc3ccccc3)c2)CC1` was “inactive”. Take `C#CC1(O)CCC2C3CCC4=CC(=O)CCC4(C)C3CCC21C` (stereo not given): the Potency result was “inactive”. As for `C[C@]12CC[C@H]3[C@@H](CCC4=CC(=O)CC[C@@]43C)[C@H]1CC[C@H]2OC(=O)CCC1CCCC1`, the Potency entry was “inactive”. With `CC=C(C)C(=O)O[C@H]1C(C)=C2[C@@H]3OC(=O)[C@@](C)(O)[C@@]3(O)[C@@H](OC(=O)CCC)C[C@](C)(OC(C)=O)[C@@H]2[C@@H]1OC(=O)CCCCCCC`, the Potency is 33.2 nM (active). `NC1CC1c1ccccc1` (stereo not given): the Potency result was “inactive”.

Consider `Cc1cccc(C)c1NC(=O)CN1CCCC1=O`, for which the Potency result was “inactive”. The value for `COc1cc(OC)c(OC)cc1C=O` was “inactive”. The value for `C[C@@H]1[C@H](O)[C@@H](C)C=CC=CCCC=CC=CC=CC=C[C@H](O[C@H]2O[C@@H](C)[C@H](O)[C@@H](N)[C@@H]2O)CC2O[C@](O)(C[C@@H](O)[C@H](O)CC[C@@H](O)C[C@@H](O)C[C@@H](O)CC(=O)O[C@H]1C)C[C@H](O)[C@H]2C(=O)O` was “inactive”.

For the compound `C[C@@H]1CC[C@@]2(OC1)O[C@H]1C[C@H]3[C@@H]4CC=C5C[C@@H](O[C@@H]6O[C@H](CO)[C@@H](O[C@@H]7O[C@@H](C)[C@H](O)[C@@H](O)[C@@H]7O)[C@H](O)[C@@H]6O[C@@H]6O[C@@H](C)[C@H](O)[C@@H](O)[C@@H]6O)CC[C@]5(C)[C@@H]4CC[C@]3(C)[C@@H]1[C@H]2C`, the Potency is 14800 nM (active).

On to `O=S(=O)(F)Cc1ccccc1`, for which the Potency result is “inactive”. The value for `CN(C)CCN(C)CCc1ccc(Cl)c(Cl)c1` was “inactive”; that for `CC(=O)OCC1=C(C(=O)O)N2C(=O)[C@@H](N)[C@@H]2SC1` was “inactive”; that for `CN(C)[C@@H]1C(=O)C(C(N)=O)=C(O)[C@@]2(O)C(=O)C3=C(O)c4c(O)cccc4[C@@](C)(O)[C@H]3[C@H](O)[C@@H]12` was “inactive”. With `CC(C)[C@H]1C(=O)N[C@H](CO)Cc2c[nH]c3cccc(c23)N1C`, the Potency entry was “inactive”. As for `C[C@]12CCC(=O)C=C1CC[C@@H]1[C@H]3CC[C@](C)(O)[C@@]3(C)CC[C@@H]12`, the Potency entry was “inactive”.

As to `O=C(NCC1CCOCC1)c1cnc(Nc2ccc(Cl)cc2Cl)nc1C(F)(F)F`, the Potency entry was “inactive”.

Consider `Cc1sc2c(c1C)C(c1ccc(Cl)cc1)=N[C@@H](CC(=O)OC(C)(C)C)c1nnc(C)n1-2`, for which the Potency is 209 nM (active). With `CC(=Cc1csc(C)n1)[C@@H]1C[C@H]2O[C@@H]2CCC[C@H](C)[C@@H](O)[C@@H](C)C(=O)C(C)(C)[C@@H](O)CC(=O)O1`, the Potency entry is “inactive”.

As for `O=C(O)c1nn(Cc2ccc(Cl)cc2Cl)c2ccccc12`, the Potency result is “inactive”. The value for `COc1cccc2c1[C@]13CCN(CC4CC4)[C@H](C2)[C@]1(OC)CCC(=O)C3` was “inactive”; that for `C[C@]12COC(=O)C[C@@H]1CC[C@@H]1[C@H]2CC[C@@]2(C)[C@H]1CC[C@]2(C)O` was “inactive”. In the case of `O=P1(NCCCl)OCCCN1CCCl` (stereo not given), the Potency is 20900 nM (active).

Turning to `CCNC(=O)CC1N=C(c2ccc(Cl)cc2)c2cc(OC)ccc2-n2c(C)nnc21` (stereo not given), the Potency was 23500 nM (active). Consider `CCOC(=O)Nc1ccc(NCc2ccc(F)cc2)cc1N`, for which the Potency result is “inactive”. In the case of `C[C@]12CC[C@H]3[C@@H](CCC4=CC(=O)CC[C@@]43C)[C@H]1CC[C@H]2O`, the Potency entry was “inactive”. `CC(C)[C@]12O[C@@H]1[C@@H]1O[C@]13[C@]1(O[C@H]1C[C@@H]1C4=C(CC[C@@]13C)C(=O)OC4)[C@H]2O`: the Potency was 1.2 nM (active). Take `C[C@@H]1CC[C@H]2[C@@H](C)C(=O)O[C@@H]3O[C@@]4(C)CC[C@H]1[C@]32OO4`: the Potency result is “inactive”. The value for `CC(=O)N(C)c1cccc(-c2ccnc3c(C(=O)c4cccs4)cnn23)c1` was “inactive”; that for `CC(C)N(CCNC(=O)CN1CCCC1=O)C(C)C` was “inactive”; that for `C[C@]12CCC(=O)C(O)=C1CC[C@@H]1[C@H]3CCC(=O)[C@@]3(C)CC[C@@H]12` was “inactive”. For the compound `CCCC[N+]1(C)[C@H]2CC(OC(=O)[C@H](CO)c3ccccc3)C[C@H]1[C@H]1O[C@H]12` (stereo not given in full), the Potency entry was “inactive”. In the case of `Cn1cc(C2=C(c3cn(C4CCN(Cc5ccccn5)CC4)c4ccccc34)C(=O)NC2=O)c2ccccc21`, the Potency is 5900 nM (active). The value for `Cc1cc(SCc2sc(-c3ccc(C(F)(F)F)c(F)c3)nc2C)ccc1OCC(=O)O` was “inactive”.

Take `CCOc1ccccc1-n1c(C(C)N2CCN(C(=O)COc3ccc(Cl)cc3)CC2)nc2ccccc2c1=O` (stereo not given): the Potency was 588 nM (active). The value for `C[C@@H]1[C@@H](CC(C[C@H]2O[C@@H]3O[C@]4(C)CC[C@@H]5[C@H](C)CC[C@@H]([C@H]2C)[C@@]35OO4)C[S+](=O)([O-])c2ccc(COC(=O)N(C)C)cc2)O[C@@H]2O[C@]3(C)CC[C@H]4[C@H](C)CC[C@@H]1[C@@]24OO3` (stereo not given in full) was 418 nM (active). With `CC(C)(C)[C@]1(O)C[C@@H]2OC(=O)C[C@@]23C(=O)O[C@@H]2OC(=O)[C@H](O)C213` (stereo not given in full), the Potency entry is “inactive”. The value for `CC(C)(O)C=CC(=O)[C@](C)(O)[C@H]1[C@H](O)C[C@]2(C)[C@@H]3CC=C4[C@@H](C=C(O)C(=O)C4(C)C)[C@]3(C)C(=O)C[C@@]12C` was 66.2 nM (active); that for `O=C1CC[C@@]2(O)[C@H]3Cc4ccc(O)c5c4[C@@]2(CCN3CC2CC2)[C@H]1O5` was “inactive”.
